# According to PubChem BioAssay:
# For some of these results: Results with a measured potency or affinity are listed apart. Calls of active or inactive are those of the source. Unless noted, the rule behind the calls is not given here.
# Experiments:
# [1] = biological target: Cell division control protein 42 homolog (Homo sapiens) (UniProt P60953); experiment: activated mutant Cdc42 GTP-binding inhibitors, dose response, biochemical, multiplex bead flow cytometry, Bodipy-FL-GTP (AID 1333;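 active = fitted half-maximal concentration within the tested dose range, moderate curve steepness, a statistically real signal drop, and little compound fluorescence or tag-binding interference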)
# Sequence of Cell division control protein 42 homolog (Homo sapiens) (P60953 whole entry, looked up): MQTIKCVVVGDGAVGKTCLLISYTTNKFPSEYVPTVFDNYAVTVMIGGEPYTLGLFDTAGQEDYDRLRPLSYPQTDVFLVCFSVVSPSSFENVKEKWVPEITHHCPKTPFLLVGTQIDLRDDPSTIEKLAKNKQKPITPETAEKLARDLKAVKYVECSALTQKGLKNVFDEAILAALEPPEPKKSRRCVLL
# [2] = biological target: Cell division control protein 42 homolog (Homo sapiens) (UniProt P60953); experiment: wildtype Cdc42 GTP-binding inhibitors, dose response, biochemical, multiplex bead flow cytometry, Bodipy-FL-GTP (AID 1334;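 active = fitted half-maximal concentration within the tested range, moderate curve steepness, significant signal drop, and little compound fluorescence or bead-linkage interference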); details: bead-based flow cytometry, Bodipy-FL-GTP binding to GST-Cdc42; at 100 µM (top of the series) unless noted
# [3] = biological target: GTPase HRas (Homo sapiens) (UniProt P01112); experiment: inhibitors of GTP binding to wildtype Ras, dose response, biochemical, multiplex bead flow cytometry (AID 1335;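 active = fitted half-maximal concentration within 10 nM to 100 µM, steepness 0.5 to 2, significant signal drop, low assay interference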); details: bead-based flow cytometry, Bodipy-GTP binding to GST-Ras; at 100 µM (top of the series) unless noted
# Sequence of GTPase HRas (Homo sapiens) (P01112 whole entry, looked up): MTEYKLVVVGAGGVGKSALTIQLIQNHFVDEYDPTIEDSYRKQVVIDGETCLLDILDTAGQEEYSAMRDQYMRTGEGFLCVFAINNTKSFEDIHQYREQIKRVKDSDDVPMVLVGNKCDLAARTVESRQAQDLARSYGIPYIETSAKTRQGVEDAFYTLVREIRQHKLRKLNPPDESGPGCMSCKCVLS
# [4] = tested on: Ras-related protein Rab-7a (dog), GTP binding; experiment: Rab7 GTP binding inhibitors, potency, dose response, biochemical, wildtype, multiplex bead flow cytometry (AID 1336)
# [5] = biological target: GTPase HRas (Homo sapiens) (UniProt P01112); experiment: activated Ras mutant GTP binding inhibitors, dose response, biochemical, multiplex bead flow cytometry (AID 1341;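 active = dose-response curve with midpoint inside the tested range, moderate steepness, significant amplitude and little compound fluorescence or bead-attachment interference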;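 note: GST-tagged constitutively activated Ras mutant immobilized on beads and multiplexed with other GTPases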)
# [6] = biological target: Ras-related C3 botulinum toxin substrate 1 (Homo sapiens) (UniProt P63000); experiment: wildtype Rac1 GTP binding inhibitors, dose response, biochemical, multiplex bead flow cytometry (AID 1340;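 active = dose curve with midpoint inside tested range, moderate steepness, plateau gap beyond fit error, low compound glow and bead-link interference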); details: GST-Rac1 beads, Bodipy-FL-GTP binding; at 100 µM (top of the series) unless noted
# [7] = RPL19A-GFP modulators, yeast TOR pathway, confirmation, cell-based, S. cerevisiae, flow cytometry, cherry picks, mother/daughter gates (AID 2270;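 active = GFP response below 50% of the DMSO control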); details: S. cerevisiae RPL19A-GFP strain, 3 h, at 10 µM, stronger effect = lower value, 100 = same GFP as DMSO wells
# [8] = LAP4-GFP expression modulators in yeast, confirmation, cell-based, cherry picks, flow cytometry, mother/daughter gates (AID 2271;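 active = GFP response above 150% of the DMSO control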;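 note: ratio of sample to DMSO plate mean so 100% equals DMSO level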); details: S. cerevisiae LAP4-GFP strain, 3 h, at 10 µM, stronger effect = higher value, 100 means same as DMSO control
# [9] = modulators of MEP2-GFP levels in yeast, confirmation, S. cerevisiae, flow cytometry GFP, cherry picks (AID 2272;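 active = GFP response above 150% of the DMSO control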;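 note: ratio of well signal to plate DMSO mean so 100% equals DMSO level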); details: S. cerevisiae MEP2-GFP strain, 3 h, at 10 µM, stronger effect = higher value
# [10] = AGP1-GFP expression modulators, hit retest, confirmation, cell-based, flow cytometry, S. cerevisiae, cherry picks (AID 2273;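 active = GFP response above 150% of the DMSO level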;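 note: median GFP channel fluorescence over the whole cell population gate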); details: S. cerevisiae AGP1-GFP strain, 3 h, at 10 µM
# [11] = modulators of CIT2-GFP expression in yeast, confirmation, S. cerevisiae, GFP fusion, cherry picks, mother/daughter gates (AID 2274;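 active = GFP response above 150% of the DMSO level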); details: S. cerevisiae CIT2-GFP strain, flow cytometry, 3 h, at 10 µM, stronger effect = higher value
# [12] = measured here: daughter cell gate
# [13] = measured here: mother cell gate
smiles,measurement,setting,value
COc1ccccc1NCc1sc(C(=O)O)cc1C,outcome,[1],inactive
same,"fluorescence, percent of control (lower = inhibition)",[2],64.9%
same,"GTP binding, percent of control",[3],86.4%
same,outcome,[4],inactive
same,outcome,[5],inactive
O=C(C#CC1CCCCC1)c1ccc([N+](=O)[O-])cc1,"fluorescence, percent of control (lower = inhibition)",[2],33%
same,"GTP binding, percent of control",[3],177%
same,outcome,[4],inactive
same,"GTP binding signal, raw median fluorescence (lower = inhibition) (MCF (arbitrary fluorescence units))",[6],45.6
same,outcome,[5],inactive
NC(N)=NS(=O)(=O)c1ccc(NC(=S)NC(=O)c2ccc3c(c2)OCO3)cc1,outcome,[1],inactive
same,"fluorescence, percent of control (lower = inhibition)",[2],44.3%
same,"GTP binding, percent of control",[3],97.7%
same,outcome,[4],inactive
same,outcome,[5],inactive
Cc1ccc(-n2c(=O)cc(N3CCc4ccccc4C3)[nH]c2=O)cc1,outcome,[1],inactive
same,"fluorescence, percent of control (lower = inhibition)",[2],58.7%
same,outcome,[4],inactive
same,"GTP binding signal, raw median fluorescence (lower = inhibition) (MCF (arbitrary fluorescence units))",[6],251
same,outcome,[5],inactive
O=C(O)c1cn(CCOc2ccccc2)c2ccccc12,outcome,[1],inactive
same,"fluorescence, percent of control (lower = inhibition)",[2],76.5%
same,"GTP binding, percent of control",[3],92.7%
same,outcome,[4],inactive
same,outcome,[5],inactive
COc1cc(/C=N\NC(=O)c2sc(N)nc2C)cc(OC)c1OC,outcome,[1],inactive
same,"fluorescence, percent of control (lower = inhibition)",[2],39.4%
same,"GTP binding, percent of control",[3],51.7%
same,outcome,[4],inactive
same,outcome,[5],inactive
NC(=S)N=Nc1c(O)[nH]c2ccc(F)cc12,outcome,[1],inactive
same,"fluorescence, percent of control (lower = inhibition)",[2],30.2%
same,"GTP binding, percent of control",[3],64.9%
same,outcome,[4],inactive
same,outcome,[5],inactive
CCOC(=O)c1nc(Nc2ccc(C(C)=O)cc2)c2ccccc2n1,outcome,[1],inactive
same,"fluorescence, percent of control (lower = inhibition)",[2],36%
same,"GTP binding, percent of control",[3],80.4%
same,outcome,[4],inactive
same,outcome,[5],inactive
Cc1cc(C(=O)Oc2ccccc2C(=O)O)c(C)o1,outcome,[1],inactive
same,"fluorescence, percent of control (lower = inhibition)",[2],61.1%
same,outcome,[5],inactive
COc1ccc(C(=O)/C=C/Nc2ccc(S(=O)(=O)Nc3nc(C)cc(C)n3)cc2)cc1OC,outcome,[1],inactive
same,"fluorescence, percent of control (lower = inhibition)",[2],39.1%
same,"GTP binding, percent of control",[3],80%
same,outcome,[4],inactive
same,outcome,[5],inactive
Cc1cc(NC(=O)CSc2nc(-c3ccccc3)c(C#N)c(=O)[nH]2)no1,outcome,[1],inactive
same,"fluorescence, percent of control (lower = inhibition)",[2],45.4%
same,outcome,[4],inactive
CCOC(=O)c1c(NC(=O)C(=O)N/N=C/c2ccc(O)c(OC)c2)sc2c1CCCCC2,outcome,[1],inactive
same,"GTP binding, percent of control",[3],64.6%
same,outcome,[4],inactive
same,"GTP binding signal, raw median fluorescence (lower = inhibition) (MCF (arbitrary fluorescence units))",[6],184
same,outcome,[5],inactive
O=C(NNC(=S)NCc1ccc(Cl)cc1)c1ccc(Br)o1,outcome,[1],inactive
same,"fluorescence, percent of control (lower = inhibition)",[2],28.8%
same,"GTP binding, percent of control",[3],74.4%
same,outcome,[4],inactive
same,outcome,[5],inactive
Cc1cc(C(=O)O)sc1CNCc1ccccc1Cl,outcome,[1],inactive
same,"fluorescence, percent of control (lower = inhibition)",[2],60.4%
same,"GTP binding signal, raw median fluorescence (lower = inhibition) (MCF (arbitrary fluorescence units))",[6],33.9
O=C(NC1CCCCC1)c1cc([N+](=O)[O-])[nH]n1,outcome,[1],inactive
same,"fluorescence, percent of control (lower = inhibition)",[2],37.3%
same,"GTP binding, percent of control",[3],80.1%
same,outcome,[4],inactive
same,outcome,[5],inactive
O=C(C#Cc1ccc(F)cc1)c1ccc([N+](=O)[O-])cc1,"fluorescence, percent of control (lower = inhibition)",[2],39.2%
same,"GTP binding, percent of control",[3],142%
same,outcome,[4],inactive
same,"GTP binding signal, raw median fluorescence (lower = inhibition) (MCF (arbitrary fluorescence units))",[6],48.4
same,outcome,[5],inactive
CC(C)Oc1ccc(/C=N/NC(=O)c2ccc(N(Cc3ccccc3)S(C)(=O)=O)cc2)cc1,outcome,[1],inactive
same,"fluorescence, percent of control (lower = inhibition)",[2],43.8%
same,"GTP binding, percent of control",[3],57.5%
same,outcome,[4],inactive
same,outcome,[5],inactive
CCS(=O)(=O)N1N=C(c2cccc(NS(C)(=O)=O)c2)CC1c1ccc(C)cc1 (centres undefined),outcome,[1],inactive
same,outcome,[4],inactive
same,"GTP binding signal, raw median fluorescence (lower = inhibition) (MCF (arbitrary fluorescence units))",[6],230
same,outcome,[5],inactive
same,GFP response vs DMSO,[7],100% (inactive)
same,GFP response vs DMSO,[7]; [12],99.1%
same,GFP response vs DMSO,[7]; [13],101%
same,GFP response relative to DMSO,[8],101% (inactive)
same,GFP response relative to DMSO,[8]; measured here: daughter cell gate response,97.5%
same,GFP response relative to DMSO,[8]; measured here: mother cell gate response,100%
same,GFP response vs DMSO,[9],116% (inactive)
same,"GFP response, % of DMSO",[10],104% (inactive)
same,"GFP response, % of DMSO",[11],108% (inactive)
same,"GFP response, % of DMSO",[11]; [12],105%
same,"GFP response, % of DMSO",[11]; [13],108%
